Compounds with a hit are over-represented: about 3.6% of the library has one in this group of screens.
mHTT-CaM PPI inh – inhibitors of human mutant huntingtin-calmodulin interaction; AID 1671202; inhibition, % at 15 µM; 190,000 compounds, 3.6% hits; AlphaScreen His-mHTT/GST-CaM binding, luminescence; P42858
Pf apPOL inh – Pf-apPOL DNA polymerase inhibition. AID 1794808. Recombinant Pf-apPOL, molecular beacon fluorescence, 1.5 h. inhibition, % at 10 µM. 210,000 compounds, 0.25% hits
Hits are given with their value; - = inactive; . = not tested or not shown. No stated cut-off is given here; in the data, active means inhibition above about 50%; inactive means the rest.

SMILES	mHTT-CaM PPI inh	Pf apPOL inh
CCCCCCCCCCOc1ccc(C(=O)Oc2ccc(OCCCCCC)cc2)cc1	-	-
COc1ccc(-n2c(C)cc(CN)c2C)cc1	64	-
Clc1ccc(Cn2cnc3ccccc32)cc1Cl	51.8	-
COc1cc(OC)c2ccc(=O)oc2c1C(CCN1CCCCC1)c1ccc(N(C)C)cc1 (centres undefined)	-	-
COc1ccc(Cl)cc1NC(=O)NCC(C)(O)c1ccco1 (centres undefined)	-	-
O=C(CSc1nncc(=O)[nH]1)Nc1cccc(Cl)c1Cl	-	-
COc1ccc(/C=C/C(=O)Nc2c3c(nn2-c2ccc([N+](=O)[O-])cc2)CSC3)cc1OC	-	-
O=C1C=CC(=NS(=O)(=O)c2ccc(F)cc2)c2ccccc21	100.0	-
Cc1ccsc1CCNS(=O)(=O)c1ccc2[nH]c3c(c2c1)CCCCC3	96	-
COc1ccc2c(Cl)c(C(=O)Nc3cc(C)ccc3C)sc2c1Cl	-	-
CCc1ccc(C2C(C#N)=C(N)N(c3ccccc3)C3=C2C(=O)CC(C)(C)C3)s1 (centres undefined)	50	-
Cc1oc(C2CCN(C(=O)Nc3ccc4c(c3)CCC4)CC2)nc1C(=O)N1CCCC1	-	-
CC(=O)c1cccc(Nc2nc(-c3ccc(Cl)c(Cl)c3)cs2)c1	-	-
COc1ccc(CNC(=O)c2cc3c(n2C)CCN(Cc2ccccc2)C3)cc1	-	-
COc1cc(/C=C2/C(=O)N(c3ccc(Cl)c(Cl)c3)N=C2C)cc(OC)c1O	67	-
O=C(NNc1nc(-c2ccccc2)c2cc(Br)ccc2n1)C12CC3CC(CC(C3)C1)C2	-	-
COc1cccc(C2=NC(C)(C)NC(c3cc(Cl)ccc3O)C2)c1 (centres undefined)	100	-
Cc1cccc2nnc(N3CCCC(C(=O)NCc4ccncc4)C3)n12 (centres undefined)	-	-
Cc1ccc(C)c(S(=O)(=O)NCCC2CCN(C(=O)c3ccccc3)CC2)c1	-	-
Cc1ccc(-c2ccc(CN3C(C)C(=O)N(Cc4cn(Cc5ccco5)nn4)CCS3(=O)=O)cc2)c(C)c1 (centres undefined)	84	-
O=C(Cc1ccc(F)cc1)N1CCCC1c1nc(-c2cccc(Cl)c2)no1 (centres undefined)	-	-
CCC(=O)Nc1nc2nc(C(C)C)cc(=O)n2[nH]1	-	-
CC1=CC(=O)C(C(C)C)=C/C1=N\OC(=O)c1ccc(C)cc1	-	-
Cc1cccc(C2=NN(C(=O)CN3CCOCC3)C(c3ccccc3F)C2)c1 (centres undefined)	-	-
O=C(c1ccccc1)N1CCCC(c2ccnc(-c3ccccc3)n2)C1 (centres undefined)	-	-
SMILES	mHTT-CaM PPI inh	Pf apPOL inh
Cn1c(C(=O)NC2CC2)cc2c1CCN(Cc1ccc(F)cc1)C2	-	-
O=C(Nc1nc2c(s1)CCCC2)C(c1ccccc1)n1cccc1 (centres undefined)	95	-
Cc1ccc(CNC(=O)C2(C)Cc3ccccc3C(=O)N2Cc2ccco2)cc1 (centres undefined)	-	-
Cc1ccc(-c2ccccc2N)o1	-	-
Cc1ccc(S(=O)(=O)N2CCSC2c2ccccc2Cl)c(C)c1 (centres undefined)	-	-
CCSc1sc(C(C)(CC)c2cc(C(C)=O)c(SCC)s2)cc1C(C)=O	-	.
CC(C)C(C)NC(=O)Cc1noc(-c2ccccc2Cl)n1 (centres undefined)	-	-
Cc1ccccc1OCC(=O)N1CCN(C2=CC3=NC(C)CN3C=N2)CC1 (centres undefined)	91	-
Cc1ccccc1-n1nc2c(c1NC(=O)C(C)C)CS(=O)C2 (centres undefined)	-	-
CC(C)CNC(=O)C1CC(=O)N(Cc2cc(C(F)(F)F)cc(C(F)(F)F)c2)C1 (centres undefined)	-	-
COCCn1cc2c3c(cccc31)CN(C(=O)c1ccc(F)c(Cl)c1)CC2	-	-
Cc1ccc(-c2cncc(C(=O)NCc3ccc(F)cc3)c2)cc1	-	-
CC1CCN(S(=O)(=O)N2CCCC(C(=O)NC(C)C)C2)CC1 (centres undefined)	-	95
COc1cc(OC)c(OC)cc1CNc1ccc(Br)cc1C	76	-
COc1cc(/C=C2\C(=O)NN(c3ccc(Cl)c(Cl)c3)C2=O)ccc1O	-	-
O=C(Nc1nccs1)c1cc2ccccc2oc1=Nc1cccc(C(F)(F)F)c1	-	-
O=C(O)CCCC(=O)Nc1nc2nccc(-c3ccccc3)n2n1	82	-
Cc1ccc(N=C2C(=O)N(CN3CCOCC3)c3ccccc32)cc1	-	-
COc1ccc(NC(=O)[C@@H]2CC=C[C@@H]3CCN(Cc4ccc(Cl)c(Cl)c4)C(=O)[C@@H]32)cc1	96	-
CCCC(C)C(=O)N(CC)c1ccccc1C (centres undefined)	-	-

Bioassay records from PubChem.
